Inconclusive results are not listed. Values without a mark were called inactive. Calls come from the whole dose curve; as a rule, active = well fitted curve in the direction sought with a large enough effect in the repeat runs; inconclusive = weak or mixed curves; inactive = no such curve, though single readings can be large; an effect the other way counts as inactive or inconclusive.
test: qHTS assay to identify small molecule agonists of the RXR signaling pathway - cell viability counter screen (AID 1159529); details: RXR-alpha-bla HEK293T viability, CellTiter-Glo, 16 h; series mostly up to 76.8 µM; activity change, negative = cytotoxicity: at the top concentration; note: nearly all actives have a fitted effect of over 50% in size
Procedure, shortened: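 Cell viability is measured by CellTiter-Glo luminescence, 30 min at room temperature, in wells already read for beta-lactamase. Engineered HEK 293T cells (RXR-alpha-UAS-bla) are dosed 16 hr at 37 C. Tetraoctyl ammonium bromide serves as positive control.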
% is set by controls: 0 for no effect and ±100 for the full control effect.

In order of rising “activity change, negative = cytotoxicity” value:
1. C=CCOC(=O)c1ccc(C(=O)OCC=C)c(C(=O)OCC=C)c1  -14.5%
2. C=C(C)C(=O)OCCCCCCOC(=O)C(=C)C  -14.2%
3. CCCCCCCCCOCC1CO1 (stereo unspecified)  -7.94%
4. CC(C)COC(=O)/C=C/c1ccccc1  -6.69%
5. CC1=NN(c2ccc(S(=O)(=O)O)cc2)C(=O)C1N=Nc1ccccc1 (stereo unspecified)  -2.26%
6. CC(=O)c1ccc2c(c1)CCCC2  -1.31%
7. CCOC(=O)CCc1ccccc1  -1.08%
8. CCCC(C)CC (stereo unspecified)  -0.867%
9. C1=C\CC/C=C\CC/1  -0.0852%
10. CCCCCC(=O)OCC  -0.0555%
11. CC(C)CCCCCCOC(=O)C1CCCCC1C(=O)OCCCCCCC(C)C (stereo unspecified)  0.187%
12. CCOc1ccc(NC(=O)OC(C)C)cc1OCC  0.43%
13. O=C1c2ccccc2-c2ccccc21  0.703%
14. O=S(=O)(O)SSS(=O)(=O)O  1.15%
15. CN(C1CCCCC1)S(=O)(=O)c1ccccc1N  1.35%
16. COc1cc([N+](=O)[O-])ccc1N  2.86%
17. CCCCCCCCCCCCCC(=O)OC  2.94%
18. CCCOCCOCCOCCO  3.98%
19. F[Si-2](F)(F)(F)(F)F  4.09%
20. Nc1ccnc(=O)[nH]1  4.82%
21. C=CC(C)(O)CC/C=C(\C)CC (stereo unspecified)  4.86%
22. CCN(Cc1cccc(S(=O)(=O)O)c1)c1ccccc1  7.06%

In order of falling “activity change, negative = cytotoxicity” value:
1. CN=C(NC#N)NCCSCc1csc(N=C(N)N)n1  9.88% [at 35.3 µM]
2. CCNC(=O)/C=C/c1cccc(Br)c1  7.68% [at 35.3 µM]
3. CCCCCN(CCCOC)C(=O)C(CCC(=O)O)NC(=O)c1ccc(Cl)c(Cl)c1 (stereo unspecified)  5.79% [at 35.3 µM]
4. CC(=O)c1ccc(OCC(=O)N2CCCCC2)cc1  3.92% [at 35.3 µM]
5. C=CCOCC(CO)(COCC=C)COCC=C  2.89% [at 35.3 µM]
6. Nc1ccc(C(=O)OCC(O)CO)cc1 (stereo unspecified)  1.58% [at 35.3 µM]
7. CC(C)C(=O)Nc1cccc(C(F)(F)F)c1  1.26% [at 35.3 µM]
8. COc1ccc(NS(=O)(=O)c2ccc(N)cc2)nn1  0.675% [at 35.3 µM]
9. NC(Cc1c[nH]c2ccccc12)C(=O)O (stereo unspecified)  0.664% [at 35.3 µM]
10. CC(C)(CO)[C@@H](O)C(=O)NCCCO  0.462% [at 35.3 µM]
11. CC(=O)N1CCN(c2ccc(O)cc2)CC1  0.179% [at 35.3 µM]
12. CCCCC(CC)CNC(=O)CC(C)OC(=O)CCC(=O)O (stereo unspecified)  -3.56% [at 35.3 µM]
13. O=C(/C=C/c1ccccc1)NCCO  -11.1% [at 35.3 µM]
14. Cc1ccc2c(c1)c1c3n2CCNC3CCC1 (stereo unspecified)  -16.3% [at 35.3 µM]

In the case of Nc1ccc(/C=C/c2ccc(N)cc2S(=O)(=O)O)c(S(=O)(=O)O)c1, the activity change, negative = cytotoxicity was 1.24% [at 0.29 µM].

test: qHTS assay to identify small molecule antagonists of the retinoid acid receptor (RAR) signaling pathway - cell viability counter screen (AID 1159551); details: C3RL4 cells viability, ATP luminescence (CellTiter-Glo), 6 h; series mostly up to 92.4 µM; activity change, negative = cytotoxicity: at the top concentration; note: nearly all actives have a fitted effect of over 35% in size
Procedure, shortened: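 In this counter screen, the RARE-luciferase line C3RL4 was exposed for 6 h at 37 C and 5% CO2 to compounds with retinol at 1 uM final. Cellular ATP, read by luminescence, served as the viability measure.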

In order of rising “activity change, negative = cytotoxicity” value:
1. CCOC(=O)CCc1ccccc1  -2.34%
2. C1=C\CC/C=C\CC/1  -2.28%
3. C=C(C)C(=O)OCCCCCCOC(=O)C(=C)C  -2.03%
4. CN(C1CCCCC1)S(=O)(=O)c1ccccc1N  -1.26%
5. CCCCCC(=O)OCC  -0.884%
6. CC(=O)c1ccc2c(c1)CCCC2  -0.78%
7. C=CC(C)(O)CC/C=C(\C)CC (stereo unspecified)  -0.254%
8. C=CCOC(=O)c1ccc(C(=O)OCC=C)c(C(=O)OCC=C)c1  -0.246%
9. CCCCCCCCCOCC1CO1 (stereo unspecified)  0.12%
10. CCCCCCCCCCCCCC(=O)OC  0.678%
11. CCCC(C)CC (stereo unspecified)  0.752%
12. CCN(Cc1cccc(S(=O)(=O)O)c1)c1ccccc1  1.22%
13. CCOc1ccc(NC(=O)OC(C)C)cc1OCC  1.71%
14. F[Si-2](F)(F)(F)(F)F  1.9%
15. CCCOCCOCCOCCO  2.39%
16. O=S(=O)(O)SSS(=O)(=O)O  2.52%
17. CC1=NN(c2ccc(S(=O)(=O)O)cc2)C(=O)C1N=Nc1ccccc1 (stereo unspecified)  2.63%
18. CC(C)COC(=O)/C=C/c1ccccc1  2.74%
19. COc1cc([N+](=O)[O-])ccc1N  2.75%
20. Nc1ccnc(=O)[nH]1  2.81%
21. O=C1c2ccccc2-c2ccccc21  3.15%
22. CC(C)CCCCCCOC(=O)C1CCCCC1C(=O)OCCCCCCC(C)C (stereo unspecified)  3.77%

In order of rising “activity change, negative = cytotoxicity” value:
1. CCCCC(CC)CNC(=O)CC(C)OC(=O)CCC(=O)O (stereo unspecified)  -1.73% [at 42.5 µM]
2. CC(C)C(=O)Nc1cccc(C(F)(F)F)c1  -1.3% [at 42.5 µM]
3. Cc1ccc2c(c1)c1c3n2CCNC3CCC1 (stereo unspecified)  -0.802% [at 42.5 µM]
4. C=CCOCC(CO)(COCC=C)COCC=C  -0.3% [at 42.5 µM]
5. CCNC(=O)/C=C/c1cccc(Br)c1  -0.249% [at 42.5 µM]
6. NC(Cc1c[nH]c2ccccc12)C(=O)O (stereo unspecified)  -0.103% [at 42.5 µM]
7. O=C(/C=C/c1ccccc1)NCCO  0.71% [at 42.5 µM]
8. COc1ccc(NS(=O)(=O)c2ccc(N)cc2)nn1  0.764% [at 42.5 µM]
9. CC(=O)c1ccc(OCC(=O)N2CCCCC2)cc1  1.9% [at 42.5 µM]
10. CN=C(NC#N)NCCSCc1csc(N=C(N)N)n1  2.05% [at 42.5 µM]
11. CCCCCN(CCCOC)C(=O)C(CCC(=O)O)NC(=O)c1ccc(Cl)c(Cl)c1 (stereo unspecified)  2.61% [at 42.5 µM]
12. Nc1ccc(C(=O)OCC(O)CO)cc1 (stereo unspecified)  2.63% [at 42.5 µM]
13. CC(C)(CO)[C@@H](O)C(=O)NCCCO  4.38% [at 42.5 µM]
14. CC(=O)N1CCN(c2ccc(O)cc2)CC1  4.53% [at 42.5 µM]

For Nc1ccc(/C=C/c2ccc(N)cc2S(=O)(=O)O)c(S(=O)(=O)O)c1, the activity change, negative = cytotoxicity was 2.39% [at 0.349 µM].

test: qHTS assay to identify small molecule antagonists of the retinoic acid receptor (RAR) signaling pathway (AID 1159552; note: nearly all actives have a fitted effect of over 50% in size); details: C3RL4 RARE luciferase reporter, retinol-stimulated, 6 h; series mostly up to 92.4 µM; activity, negative = inhibition: at the top concentration
Procedure, shortened: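 Quantitative HTS in C3RL4 RARE-luciferase reporter cells. Compounds were added with 1 uM (final) retinol; luminescence was read after 6 hr.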

In order of rising “activity, negative = inhibition” value:
1. CCCCCCCCCCCCCC(=O)OC  -8.75%
2. F[Si-2](F)(F)(F)(F)F  -8.56%
3. C1=C\CC/C=C\CC/1  -5.34%
4. CCCCCC(=O)OCC  -4.58%
5. CCCOCCOCCOCCO  -3.12%
6. CCOC(=O)CCc1ccccc1  -2.95%
7. CCN(Cc1cccc(S(=O)(=O)O)c1)c1ccccc1  -1.84%
8. C=C(C)C(=O)OCCCCCCOC(=O)C(=C)C  -1.62%
9. CC(C)CCCCCCOC(=O)C1CCCCC1C(=O)OCCCCCCC(C)C (stereo unspecified)  -0.984%
10. O=S(=O)(O)SSS(=O)(=O)O  0.628%
11. CCOc1ccc(NC(=O)OC(C)C)cc1OCC  2.46%
12. Nc1ccnc(=O)[nH]1  4.94%
13. C=CC(C)(O)CC/C=C(\C)CC (stereo unspecified)  7.99%
14. CCCC(C)CC (stereo unspecified)  8.87%
15. CN(C1CCCCC1)S(=O)(=O)c1ccccc1N  9.21%
16. CC(=O)c1ccc2c(c1)CCCC2  9.39%
17. CCCCCCCCCOCC1CO1 (stereo unspecified)  11.9%
18. COc1cc([N+](=O)[O-])ccc1N  12.8%
19. CC1=NN(c2ccc(S(=O)(=O)O)cc2)C(=O)C1N=Nc1ccccc1 (stereo unspecified)  16.1%
20. O=C1c2ccccc2-c2ccccc21  38.9%
21. C=CCOC(=O)c1ccc(C(=O)OCC=C)c(C(=O)OCC=C)c1  43.6%
22. CC(C)COC(=O)/C=C/c1ccccc1  108%

In order of rising “activity, negative = inhibition” value:
1. Cc1ccc2c(c1)c1c3n2CCNC3CCC1 (stereo unspecified)  -27.7% [at 42.5 µM]
2. CC(=O)N1CCN(c2ccc(O)cc2)CC1  -19.1% [at 42.5 µM]
3. CCCCCN(CCCOC)C(=O)C(CCC(=O)O)NC(=O)c1ccc(Cl)c(Cl)c1 (stereo unspecified)  -2.12% [at 42.5 µM]
4. NC(Cc1c[nH]c2ccccc12)C(=O)O (stereo unspecified)  -0.331% [at 42.5 µM]
5. Nc1ccc(C(=O)OCC(O)CO)cc1 (stereo unspecified)  0.0374% [at 42.5 µM]
6. CC(C)(CO)[C@@H](O)C(=O)NCCCO  0.178% [at 42.5 µM]
7. C=CCOCC(CO)(COCC=C)COCC=C  2.4% [at 42.5 µM]
8. COc1ccc(NS(=O)(=O)c2ccc(N)cc2)nn1  6.77% [at 42.5 µM]
9. CC(C)C(=O)Nc1cccc(C(F)(F)F)c1  11.4% [at 42.5 µM]
10. CN=C(NC#N)NCCSCc1csc(N=C(N)N)n1  13.7% [at 42.5 µM]
11. O=C(/C=C/c1ccccc1)NCCO  49.6% [at 42.5 µM]
12. CCNC(=O)/C=C/c1cccc(Br)c1  67.2% [at 42.5 µM]
13. CCCCC(CC)CNC(=O)CC(C)OC(=O)CCC(=O)O (stereo unspecified)  101% [at 42.5 µM]
14. CC(=O)c1ccc(OCC(=O)N2CCCCC2)cc1  116% [at 42.5 µM]

Nc1ccc(/C=C/c2ccc(N)cc2S(=O)(=O)O)c(S(=O)(=O)O)c1 showed an activity, negative = inhibition of 3.51% [at 0.349 µM].

Reference: PubChem BioAssay (Tox21)
